HttQ103 aggreg = qHTS Multiplex Assay to Identify Dual Action Probes in a Cell Model of Huntington: Aggregate Formation (GFP) | Potency, µM (highest dose often 46.1 µM), hits mostly inhibitors | actives 1.1% (n = 220,000) | PC12 HttQ103-GFP aggregates, Acumen cytometry, 40 h | AID 1688, 2009; note: nearly all actives have a fitted effect of over 60% in size
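Steps: seed 1500 PC12 HTTQ103-GFP cells/well; add tebufenozide, 100 nM final; add compound titration; add ATPLite reagent; quantify GFP aggregates by laser scanning cytometry.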
HPGD block = qHTS Assay for Inhibitors of HPGD (15-Hydroxyprostaglandin Dehydrogenase). purified HPGD, NADH fluorescence kinetic, PGE2 substrate. actives 4.3% (n = 150,000). 15-hydroxyprostaglandin dehydrogenase [NAD(+)] (Homo sapiens), P15428. Potency, µM, usual class: inhibitors. AID 894, 2007; active = well fitted inhibition curve with a large enough effect, not every such curve was filed as active; inconclusive = small, poorly fitted or top-dose-only effect, or another doubt; inactive = no such curve, though single readings can be large or run the other way
Target sequence (P15428 whole entry, looked up): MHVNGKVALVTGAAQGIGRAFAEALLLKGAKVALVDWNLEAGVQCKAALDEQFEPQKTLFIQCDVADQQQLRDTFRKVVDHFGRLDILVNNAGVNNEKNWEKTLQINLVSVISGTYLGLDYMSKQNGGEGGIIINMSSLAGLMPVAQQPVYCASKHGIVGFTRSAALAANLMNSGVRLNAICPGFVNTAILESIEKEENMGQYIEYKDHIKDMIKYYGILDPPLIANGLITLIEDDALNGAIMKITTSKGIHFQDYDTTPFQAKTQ
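NADH formation kinetics: reaction with 30 uM PGE2 and 1 mM NAD+ (final), 20 nM enzyme, Tris-HCl pH 8 with Tween 20, after 15 min compound preincubation at room temperature. Fluorescence change, last versus first of five reads.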
HTT cytoprotect = qHTS Multiplex Assay to Identify Dual Action Probes in a Cell Model of Huntington: Cytoprotection (ATP); PC12 HTT-Q103 induced, cytoprotection, ATP luminescence, 40 h; Potency, µM (doses to about 56.4 µM), most hits filed as activators; actives 0.14% (n = 230,000); AID 1471, 2008; note: nearly all actives have a fitted effect of over 45% in size
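Rat PC12, Q103 Htt exon1-GFP fusion, ecdysone promoter; tebufenozide inducer 100 nM final; compound titration; qHTS, 1500 cells/well; ATPlite luminescent read.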
Lamin A splicing = qHTS Assay for Modulators of Lamin A Splicing. HeLa LMNA splicing GFP/RFP minigene ratio, 48 h. Potency, µM (doses to about 46.1 µM), hits mostly inhibitors. actives 0.01% (n = 200,000). AID 1487, 2009; active = well fitted inhibition curve with a large enough effect in the signal ratio, with a control signal flat, not every such curve was filed as active; inconclusive = small, poorly fitted or top-dose-only effect, or effect the other way, or a change in a side signal; the % refers to the signal ratio
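S3 HeLa cells stably expressing lamin A-EGFP splicing minigene plus DsRed2, 600 cells/well, 48 h compound exposure at 37C. Laser-scanning cytometry; analysed as GFP (500-530 nm)/RFP (575-640 nm) total intensity ratio; 0.5% DMSO vehicle.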
ALDH1A1 inh = qHTS Assay for Inhibitors of Aldehyde Dehydrogenase 1 (ALDH1A1) | Potency, µM (series often up to 75.3 µM), hits mostly inhibitors | Purified ALDH1A1, NADH fluorescence, propionaldehyde substrate | actives 7.3% (n = 220,000); active = well fitted inhibition curve with a large enough effect, not every such curve was filed as active; inconclusive = small, poorly fitted or top-dose-only effect, or another doubt; inactive = no such curve, though single readings can be large or run the other way
Target sequence (P00352 whole entry, looked up): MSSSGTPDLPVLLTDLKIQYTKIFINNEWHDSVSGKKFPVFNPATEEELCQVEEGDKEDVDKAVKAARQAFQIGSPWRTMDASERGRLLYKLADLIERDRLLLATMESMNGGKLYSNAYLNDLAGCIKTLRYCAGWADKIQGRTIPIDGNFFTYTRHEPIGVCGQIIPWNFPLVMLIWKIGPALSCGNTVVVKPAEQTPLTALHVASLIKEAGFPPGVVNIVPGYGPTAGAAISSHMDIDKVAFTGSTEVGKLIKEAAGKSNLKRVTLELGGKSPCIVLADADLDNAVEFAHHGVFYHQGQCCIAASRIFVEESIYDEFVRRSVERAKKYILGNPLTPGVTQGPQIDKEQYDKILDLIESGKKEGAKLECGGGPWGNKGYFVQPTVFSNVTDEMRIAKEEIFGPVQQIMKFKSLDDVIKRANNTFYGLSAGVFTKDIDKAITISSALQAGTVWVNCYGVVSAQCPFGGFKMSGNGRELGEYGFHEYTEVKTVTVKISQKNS
Hits are given with their value; - = inactive; ? = inconclusive; . = no result given; [ ] = remark or other dose. In the library only some 8.8% were active in any assay of this set; here they are far more common. Unless noted, calls come from the whole dose curve; as a rule, active = well fitted curve in the direction sought with a large enough effect; inconclusive = small, poorly fitted or top-dose-only effect, or another doubt; inactive = no such curve, though single readings can be large; an effect the other way counts as inactive or inconclusive.

SMILES	HttQ103 aggreg	HPGD block	HTT cytoprotect	Lamin A splicing	ALDH1A1 inh
O=[N+]([O-])c1cc(/C=N\Nc2nccs2)ccc1O	-	8.9µM	-	-	?
O=C(Cc1cc(=O)[nH]c(=O)[nH]1)NCc1ccccc1	-	-	.	-	-
COc1ccc(NC(=S)NCc2ccc3c(c2)OCO3)cc1	-	.	-	.	?
CNC(=O)CCN(Cc1ccco1)S(=O)(=O)c1ccc(OC)c(OC)c1	-[9.22 µM]	.	-[10 µM]	.	.
CCCCc1nn2c(=O)cc(COC(=O)c3ccccc3NC(=O)C3CCCCC3)nc2s1	.	.	.	-	.
O=C(CCSCc1cccc(Cl)c1)NCCC1=CCCCC1	-	?	-[10 µM]	-	-
CNC(=S)/N=C/NOCc1ccc(Cl)cc1Cl	7.9µM	.	-[10 µM]	-	-
COc1ccc(N(C)C(=O)c2oc(=O)c3ccccc3c2-c2ccccc2)c(OC)c1	-[9.22 µM]	.	-[10 µM]	.	.
O=C(/C=C/c1ccc(Br)o1)OCc1ccccc1	-	-	-	-	?
CC(C)CSc1nc2c(c(=O)[nH]c(=O)n2C)n1CC(O)COc1cccc2ccccc12 (configuration not stated)	-	13µM	-[10 µM]	-	18µM
O=C1C(Cl)=C(Nc2ccc3cn[nH]c3c2)C(=O)c2ccccc21	4µM	.	-[10 µM]	.	.
COc1ccc(Br)cc1CN(C)CC(=O)Nc1c(Cl)cccc1Cl	-	16µM	-[10 µM]	?	-
Cc1ccccc1-n1c(=O)cc(NCc2ccc3c(c2)OCO3)[nH]c1=O	-	-	-[10 µM]	?	14µM
Cc1cccc(NC(=O)C2CCN(S(=O)(=O)c3ccc4c(c3)CCCC(=O)N4)CC2)c1	.	.	.	-	.
CCCCNC(=O)C1CCN(C/C(C)=C/c2ccccc2)CC1	-	-	-	-	?
Cc1ccc(C(C#N)N2CCOCC2)cc1 (configuration not stated)	-	-	-[0.074 µM]	-	-
COc1ccc(-n2c(=O)c(CCc3ccccc3)nc3cnc(N(C)C)nc32)cc1	.	-	-	.	?
O=C(/C=C/c1ccccc1Cl)c1cccnc1	-	28µM	-	?	14µM
O=C(O)CN1C(=O)c2ccc(Oc3cccc4c3C(=O)N(CC(=O)O)C4=O)cc2C1=O	-	-	-	-	-
CC(C)c1ccc(/C(C(=O)O)=C(\O)C(=O)O)cc1	.	-	-[10 µM]	.	-[13.5 µM]
CC(C)(C)NC(=O)CN(Cc1cccs1)C(=O)CN1C(=O)C(=O)c2ccccc21	-	.	-	.	0.028µM
NC(=O)CSc1nccn1Cc1ccc(Cl)cc1	-	.	-[10 µM]	-	-
O=C(NNc1ccccc1[N+](=O)[O-])Nc1ccc(F)cc1	-	-	-[10 µM]	-	?
O=C(CCc1ccccc1)NC(=S)Nc1cccc(Br)c1	-	-	-[10 µM]	?	?
CCN(CC)CCCn1c(-c2ccccc2)nc2c(NCCOC)nc(C)nc21	.	?	-	.	?
SMILES	HttQ103 aggreg	HPGD block	HTT cytoprotect	Lamin A splicing	ALDH1A1 inh
COc1ccc(-n2c(SCC(=O)NCc3ccc(C)cc3)nc3n[nH]c(C)c3c2=N)cc1	.	.	.	-	.
Cn1cccc1Cc1nnc(SCC(=O)NC2CCCCC2)n1-c1ccc(F)cc1	-	-	-	-	20µM
Cc1cccc(C2(c3cccc(C)c3)CC2C(=O)Nc2ccc([N+](=O)[O-])cc2O)c1 (configuration not stated)	?	18µM	-[10 µM]	?	-
Cc1ccc2c(CC(=O)NCc3ccc4c(c3)OCO4)coc2c1	-	-	-	-	4.5µM
COc1ccc(C(=O)OCCNC(=O)c2c(Cl)nc3ccccn23)cc1	-	25µM	-[10 µM]	-	-
COc1cccc2c(=O)n(CC(=O)N3CCCc4ccccc43)ccc12	?	-	-	-	10µM
O=C1CC(N2CCN(Cc3ccc4c(c3)OCO4)CC2)C(=O)N1c1ccccc1 (configuration not stated)	-	-	-[1.9 µM]	-	15.8µM
CCC(=O)N1CCN(c2ccc(NC(=O)c3cc4ccccc4o3)cc2Cl)CC1	?	-	-[10 µM]	?	-
COc1ccc(OCCC(=O)N2CCOCC2)cc1	-	.	-[10 µM]	-	-
COC(=O)C1=C(C)NC(=S)N(C(C)=O)C1c1ccccc1 (configuration not stated)	-	-	-[1.9 µM]	-	25µM
COc1ccc(C2C(C(C)=O)=C(O)C(=O)N2CCN(C)C)cc1OC (configuration not stated)	-	-	-	-	-
O=C(c1cccs1)N1CCC(c2ccccc2)C1 (configuration not stated)	-	-	-	-	-
COC(=O)C1=C(C)N(Cc2ccc(C)cc2)C(=O)/C1=C\c1ccc(O)c(OC)c1	?	?	-	?	?
CCCN(CCC)S(=O)(=O)c1ccc(C(=O)Nc2nnc(-c3cccc(OC)c3)o2)cc1	10µM	-	.	?	-
CC1CCCCN1C(=O)CSc1nc2ccsc2c(=O)n1Cc1ccccn1 (configuration not stated)	-	-	-	-	16µM
CCCCOC(=O)c1ccc(NC(=O)c2csnn2)cc1	.	.	.	-	.
O=C(NCc1ccc2c(c1)OCO2)C1CCN(S(=O)(=O)c2cccs2)CC1	-	-	-	-	0.316µM
O=C(CCCCCNC(=O)c1ccccc1)N/N=C/c1ccc(O)cc1O	-	28µM	-[10 µM]	-	-
c1ccc(C(CCN2CC3CCC(CC3)C2)c2ccccc2)cc1	.	-	-[10 µM]	.	-[13.5 µM]
CC1=C(C#N)C(c2ccccc2)C2=C(N1)c1ccccc1C2=O (configuration not stated)	-	22µM	.	-	13µM
O=C(CNC(=O)c1ccc(N2C(=O)c3ccccc3C2=O)cc1)OCC(=O)c1ccc(Cl)cc1	-	-	-[10 µM]	-	-
Cc1cc(/C=N\NC(=O)COc2cccc3cccnc23)c(C)n1-c1ccccc1	?	-	-[10 µM]	-	14µM
O=C(COC(=O)/C=C/c1ccc([N+](=O)[O-])cc1)NC(c1ccccc1)c1ccccc1	-	-	-[10 µM]	-	-
O=C(CCCn1c(=O)c2cccn2c2ccc(F)cc21)NCc1ccc(Cl)cc1	.	.	.	-	.
Cc1cc(-c2n[nH]c(=S)n2/N=C/C=C/c2ccccc2)n[nH]1	-	16µM	-[10 µM]	-	-
SMILES	HttQ103 aggreg	HPGD block	HTT cytoprotect	Lamin A splicing	ALDH1A1 inh
Cc1ccc(C)n1-c1ccc(NC(=O)c2ccccc2)cc1	?	-	-[10 µM]	?	-
CCOC(=O)c1sc(NS(=O)(=O)c2ccccc2)nc1C	-	-	-	-	-
CN(C(=O)c1ccc(-c2nn(C)c(=O)c3ccccc23)cc1)c1ccccc1	?	7.9µM	-[10 µM]	-	-
COc1cccc(N2CC(C(=O)Nc3nnc(SCC(=O)Nc4cc(C)on4)s3)CC2=O)c1 (configuration not stated)	-	.	-	-	-
COc1ccc(/C=C/C(O)=C(\C#N)c2nnc(N3CCOCC3)n2-c2ccccc2)cc1OC	-	.	-	.	12.6µM
COc1ccc(CN2CCNC(=O)C2CC(=O)N(C)Cc2nccn2C)cc1OC (configuration not stated)	-[9.22 µM]	.	-[10 µM]	.	-
Cn1nc(C(F)(F)F)c(C(=O)Nc2ccc(C(F)(F)F)cc2)c1Cl	-	-	-	-	-
COc1ccc(-n2c(Cc3cccn3C)nnc2SCC(=O)Nc2ccccc2F)cc1	-	-	-[10 µM]	-	16µM
Cc1cccc[n+]1CC(=O)Nc1ccc([N+](=O)[O-])cc1Cl	-	-	-	-	-
COc1cccc(NC(=O)NC2(C(F)(F)F)Oc3ccccc3O2)c1	-	-	-[10 µM]	?	35.5µM
O=C1CSc2ccc(C(=O)Nc3cccc(S(=O)(=O)Nc4ccc(Br)cc4)c3)cc2N1	7.94µM	.	-[10 µM]	?	10µM

Bioassay records deposited in PubChem by National Center for Advancing Translational Sciences (NCATS).
